Assay results: PubChem BioAssay AID1508600 (Functional Genomics Laboratory (NCATS/FGL), 2020)
The campaign covered roughly 53,000 sequences. About 3,700 (7%) were called active.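 Rule for the calls: active = gene knockdowns whose robust z-score for IL-1 alpha signal is at least 2 or at most -2, so actives lie on both sides; inactive = the rest.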 The sample as a whole holds a higher share of actives than the screen did.

assay: Components of the Cytosolic LPS Sensing Pathway: Gene Identification via Genome-wide siRNA Screen; settings: RAW264.7 macrophages, IL-1a HTRF, actives lie on both sides, screened at 100 nM (by protocol), cells primed 5 h with Pam3CSK4 first;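 note: robust z of the log signal after scaling to non-targeting control siRNA wells of the plate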
Procedure, shortened: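 Supernatant IL-1a by HTRF from RAW264.7 cells primed with Pam3CSK4 (5 hours) and transfected with LipidA (24 hour) after 48h siRNA knockdown at 100 nM; cell viability checked with CellTiter-Glo.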

| Sequence | z-score |
| --- | --- |
| GGUUCUGAUAGCUCAAGAGTT against Polr2b | -1.96 (inactive) |
| GGCAUGCUUGGCUUAUUUGTT against Kcnk4 | 0.0317 (inactive) |
| GGUGGAAAAGUGAAAAAGGTT against Ddx18 | 0.158 (inactive) |
| GCCAACUACGUAUAUACAUTT against 4921511C20Rik | 2.41 (active) |
| CCUUUACACCACUCUAUUUTT against Adgb | -0.795 (inactive) |
| GCCUUUGAGGUUAUGAUCATT against Klk7 | -1.09 (inactive) |
| GGUGAUGAUCCCAUGGGUUTT against Ube2g2 | -0.289 (inactive) |
| GGUUAUCAUCUUGUGAAAATT against Srpk1 | -0.628 (inactive) |
| CCAUUUCCCAUUUCUGAAGTT against 1700001P01Rik | -2.22 (active) |
| GGCAUCAAGUGACUUAUAATT against Zfp772 | 2.47 (active) |
| GGAUGUCCAGAUGUAAAUATT against Vps16 | -0.974 (inactive) |
| GGGAAUAUCACAGGUGCCATT against Axl | -0.737 (inactive) |
| CCAGGAUCAUUCUUCUGAATT against Chrna7 | -0.563 (inactive) |
| GGAAGAUCUCAGUGAGCAUTT against Gpcpd1 | 0.69 (inactive) |
| GGAUGAAUAUGGUGUUUCUTT against Rnf138 | -2.23 (active) |
| GUGUACGUCUGUUAACACATT against Dad1 | -2.1 (active) |
| GGUUUGGUGUCAGGUGACATT against Olfr1181 | -2.05 (active) |
| GCACAAUAAAGCUUGUUGCTT against Trmt2a | -2.26 (active) |
| CGGGCUAUCUGGAACUAUATT against Sesn1 | -0.466 (inactive) |
| CGUCAUAAAGAAUAGUUCCTT against Ncoa4 | 0.965 (inactive) |
| GGUCUUCGCCACAUGGAAATT against Crkl | 0.436 (inactive) |
| GGAUGUCAAGGACACAGUATT against Olfr73 | -1.04 (inactive) |

| Sequence | z-score |
| --- | --- |
| AUGGGAGAAUCAGCAGAACTT against Set | -2.77 (active) |
| GGUGGUUCACAAAUACUGUTT against Agtpbp1 | 0.264 (inactive) |
| GGCAUUGUUUUCAUUGUGGTT against Cldn7 | -0.0872 (inactive) |
| GGUGGACAAGUUCAAAGCCTT against Atg4d | -1.56 (inactive) |
| GGUUGUAACAAACAUACUCTT against Sstr4 | 2.99 (active) |
| GGUUUACCCAUCUUGGCCATT against Vwf | -0.501 (inactive) |
| GACAGAAAUAUAGACUCGATT against Ppp1r42 | -2.45 (active) |
| GGAUCUGAGCCUUAACAAGTT against Lpcat3 | 2.92 (active) |
| GCACUAAGCUUUAUUCAUCTT against Mast2 | -0.0104 (inactive) |
| GGCAUUAUGAGCAUCUCGGTT against Tnfrsf11a | -0.394 (inactive) |
| GGCAUUGACCCUUCUUGGATT against Stam2 | -0.395 (inactive) |
| GCGUAAAUCUCCACACUACTT against Vmn1r54 | -1.57 (inactive) |
| CCUAUGUGUACUUCAUCCUTT against Elovl1 | 2.93 (active) |
| GGACUGAUAGAGGACUUCCTT against Bloc1s6 | -0.56 (inactive) |
| CGUCCCUAGUAUAAAAAGATT against Cxxc5 | -0.273 (inactive) |
| GGAGACUUAGAAAAAGACUTT against Olfr1426 | 1.17 (inactive) |
| GGUGUCUGACUUUAAGAAGTT against Foxred1 | -0.247 (inactive) |
| GGUCUAAUACUCAAUAGACTT against Tmem200a | 0.0917 (inactive) |
| GGAGAUUGGCUUCCAGAAATT against Slc38a7 | 0.494 (inactive) |
| GCCUGUUCGGUGUUCAACUTT against Etv3 | 0.808 (inactive) |
| GGAGACUAUCCUCAUUAUUTT against Smarca4 | 0.36 (inactive) |
| GGAGAAUGAAGAGUUAGACTT against Nfu1 | 0.608 (inactive) |

| Sequence | z-score |
| --- | --- |
| GCACCUGGGCCUUUGAAUATT against Hes2 | -0.754 (inactive) |
| GGAGACAGUUCAGAAGUGGTT against Glp2r | 0.0837 (inactive) |
| GGAAGUAGCCCAGAAGUGUTT against Rad51d | -0.337 (inactive) |
| CCAUCCCGUUCACUAGAGATT against Mypn | -1.73 (inactive) |
| CGUUUCUCAGCAAACUUACTT against Il17a | 0.669 (inactive) |
| GGUGUGGGUGACAAGGUUATT against Tymp | 0.153 (inactive) |
| GGACUUAGACAUCCACCUCTT against Llcfc1 | -1.64 (inactive) |
| GGACGACAGUGCAAAGCAUTT against Usb1 | -2.33 (active) |
| GGCAACUUUGUUAUAUACATT against Ctr9 | 0.212 (inactive) |
| GGUAGAUGGCAUCUACUAUTT against Josd2 | 0.663 (inactive) |
| GGAAAAGUUGCAUUUGGUCTT against Wdr17 | -1.02 (inactive) |
| CGAAAACAAUUACGUCUAUTT against Rfwd3 | 1.15 (inactive) |
| GCAUUCAGACCAUGACACUTT against Trim30d | 0.914 (inactive) |
| GGAGUUCAAGACGGAGAAGTT against Gpr27 | 0.000428 (inactive) |
| GGAUGUAUAGGUUCAGCUGTT against Dph2 | 0.41 (inactive) |
| CCUGUUUAAACUCUGCGGATT against Vit | 0.678 (inactive) |
| CCAAAUGUAGCGGAACUGATT against Rsu1 | 0.195 (inactive) |
| GCCCGAAAAAGAGAACUGATT against Wbp11 | 0.056 (inactive) |
| GAUUUUCCUGCUCACAAUGTT against Olfr1269 | 1.03 (inactive) |
| GCACCUAGUUAAUGCUGCCTT against C2cd2 | -2.15 (active) |
| GGAUGUUGUUUAUCGAGGATT against Med21 | -0.572 (inactive) |
| GCCCAUCUGAUGAAUACAATT against Mrto4 | 1.45 (inactive) |

| Sequence | z-score |
| --- | --- |
| UCCUUGCUGUCCUAACCAUTT against Gpr119 | 1.64 (inactive) |
| GGCCUUCAACGAUUCAAUCTT against Olfr770 | 1.35 (inactive) |
| GGUAUGAGAUUACCUUCACTT against 1700037H04Rik | -1.16 (inactive) |
| AUGUCAGCGGCCCUAGAUGTT against Adam34l | -2.09 (active) |
| CCUACAGAGUACAGAUUAUTT against Atp6v0d1 | -0.228 (inactive) |
| GCGGUUUCUUACCAAUAACTT against Cyp1a2 | 0.984 (inactive) |
| CCUCCCUAAUGGUCCAUUATT against Cyp2j13 | -0.517 (inactive) |
| GGAUCAUUUGAAAUUGCUGTT against Dmac2l | 2.88 (active) |
| GCCUAUCCGACAACUUAGUTT against Slc25a17 | 0.136 (inactive) |
| GGCUUUCAUUCUGCAGCUATT against Olfr1089 | -2.13 (active) |
| GGGACAAUGUACAUCUACUTT against Dnaaf6b | -0.199 (inactive) |
| GGGCAUCAGCUAUUAAAGATT against Tpmt | 0.488 (inactive) |
| GCAAGUUAACCAGACCCAATT against Mro | 0.709 (inactive) |
| GGUUGGUAGACUGUGCUUGTT against Hgsnat | -2.56 (active) |
| GGUUCAUGGGUUUUAAGUGTT against Eif1 | 2.25 (active) |
| CCACUUUCAACUUUCCGCATT against Fgd5 | -1.94 (inactive) |
| GGGAUCAUUGCUGUCCUCUTT against Adora2b | -1.33 (inactive) |
| GCAGUCAUUCAAGGUUCCUTT against Hmces | -0.231 (inactive) |
| GGUUUAUGACAAACUGAAATT against Enpp4 | -0.0826 (inactive) |
| GGCAAAUCAUUGAUCAGAATT against Mtrf1 | -0.214 (inactive) |
| GCACCUUCCAUCGGAAUGCTT against Tyw5 | -0.269 (inactive) |
| GCUGAUGUCUCAACCUAGATT against Zkscan2 | -1.72 (inactive) |

| Sequence | z-score |
| --- | --- |
| GGCCAUUGAUCAAGACAAGTT against Glyat | 1.66 (inactive) |
| GGAGUUUCAAGAAAAAAGGTT against Map3k21 | 1.08 (inactive) |
| CCAUCUCAUCCCACGACACTT against Mrgprx1 | -0.334 (inactive) |
| GGGACUUGGAUCGAAUGGATT against Apeh | 0.326 (inactive) |
| CCACUGUGUGACAUUAAAGTT against Metap2 | -0.799 (inactive) |
| CCAUCUAUCAACUUCUACATT against Sat1 | -0.34 (inactive) |
| GGUCAACUCUAAGAUGCUGTT against 9930012K11Rik | 1.35 (inactive) |
| GGCUAGAAUGCACAUUUUATT against Tmem65 | -1.26 (inactive) |
| GCGGAGAAUAACAUAUCUCTT against Fut8 | -0.521 (inactive) |
| CCAUUUCUCACCAGUGAUCTT against Gm5535 | -2.61 (active) |
| CCUGCUUUGUAUCUCCUCCTT against Csprs | 0.184 (inactive) |
| GGUUUUUCAGCUUUGGAACTT against Decr1 | -0.822 (inactive) |
| GGGAGAUGCAACAACAAGATT against Epx | -0.847 (inactive) |
| GGAUGAAGGGACGAAUUCATT against Pcdha6 | 0.635 (inactive) |
| GCCGCUACACAUCAAACCATT against Zc3h3 | -0.336 (inactive) |
| GCUGGAAAAGUGCUGUGGGTT against Sult1c1 | -0.494 (inactive) |
| GCACAUCAACAUUGAUACUTT against Atp11c | -0.0521 (inactive) |
| CCAUGUAUGCCUCAACAUATT against Ltf | 0.517 (inactive) |
| GGCAGACUGCUGACAUAUGTT against Cd37 | -2.44 (active) |
| GCUCCAGCUCUGCUUUAAGTT against 4931440P22Rik | 1.28 (inactive) |
